# Screening results from PubChem BioAssay.
# D2 ag-1 – Beta-Arrestin HTS for Positive Allosteric Modulators of the Human D2 Dopamine Receptor: Agonists; DiscoveRx PathHunter D2 beta-arrestin, luminescence, 90 min; 100% = 57 uM dopamine signal; activation, % (concentration not given with the values); 0.084% of 360,000 active; AID 624465, 2012; in the data active means activation above about 40%; inconclusive means between about 15% and that limit
# Target sequence (P14416 whole entry, looked up): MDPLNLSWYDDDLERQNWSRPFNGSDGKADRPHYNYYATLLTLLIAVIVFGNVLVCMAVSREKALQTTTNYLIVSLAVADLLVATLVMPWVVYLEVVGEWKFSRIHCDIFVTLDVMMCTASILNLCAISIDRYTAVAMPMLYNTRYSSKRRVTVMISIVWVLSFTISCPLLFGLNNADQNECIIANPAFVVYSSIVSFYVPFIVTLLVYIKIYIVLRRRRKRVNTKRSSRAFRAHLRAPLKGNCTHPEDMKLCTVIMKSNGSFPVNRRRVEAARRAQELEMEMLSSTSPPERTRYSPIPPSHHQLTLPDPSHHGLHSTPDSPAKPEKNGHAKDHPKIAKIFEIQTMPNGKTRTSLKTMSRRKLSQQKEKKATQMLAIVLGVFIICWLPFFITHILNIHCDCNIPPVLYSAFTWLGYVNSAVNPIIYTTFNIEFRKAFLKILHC
#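 Agonist mode: compounds alone added to overnight-plated D2 PathHunter cells for 90 min at 37 C, with 57 uM final dopamine (EC100) defining full response. Beta-arrestin recruitment detected by chemiluminescent reagent, read after 1 h at ambient temperature.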
# D2 antagonist – HTS Assay for Allosteric Antagonists of the Human D2 Dopamine Receptor: Primary Screen for Antagonists. D(2) dopamine receptor (Homo sapiens), P14416. HEK293 TREx D2 cells, calcium flux, dopamine EC80. inhibition, % at 10 µM. 2% of 340,000 active. AID 485344, 2010; in the data active means inhibition above about 30%; inactive means below that, where a call was filed; further: 0% is about no effect
#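 Inhibition of EC80 dopamine-driven calcium flux, recorded kinetically, defines activity here; cells are a tetracycline-induced HEK293 T-REx line expressing force-coupled D2.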
# D2 PAM-1 – Beta-Arrestin HTS for Positive Allosteric Modulators of the Human D2 Dopamine Receptor: Potentiators | D(2) dopamine receptor (Homo sapiens), P14416 | 0.23% of 360,000 active | potentiation, % (test concentration not listed) | DiscoveRx D2 beta-arrestin cells, luminescence, 90 min; 100% = 57 uM dopamine signal | AID 624464, 2012; in the data active means potentiation above about 50%; inconclusive means mostly about 30% to 49%
#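 PathHunter beta-arrestin assay in DiscoveRx D2 cells. Compounds were added with an EC20 of dopamine (50 nM final) for 90 min at 37 deg C. Luminescence was read 1 h after detection reagent, with 57 uM dopamine as the EC100 control.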
# D2 PAM-2 – HTS Assay for Positive Allosteric Modulators of the Human D2 Dopamine Receptor: Primary Screen for Potentiators; HEK293 T-REx D2, calcium flux, EC20 dopamine potentiation; potentiation, % at 10 µM; 0.34% of 340,000 active; AID 485347, 2010;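 active means potentiation over 3 SD above the plate norm, cut at about 30% in these data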; further: 0% is about no effect
#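 Primary screen. Calcium kinetics in induced HEK293 T-REx D2 cells: compound pre-addition 180 s, EC20 dopamine, 180 s more.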
# D2 ag-2 – HTS Assay for Allosteric Agonists of the Human D2 Dopamine Receptor: Primary Screen for Agonists; D(2) dopamine receptor (Homo sapiens), P14416; HEK293 T-REx D2 cells, calcium flux agonist mode; activation, % at 2 µM; 0.53% of 340,000 active; AID 485358, 2010;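 active means activation over 3 SD above normal in the single-dose calcium agonist read, cut at about 30% in these data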; further: 0% is about no effect
#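 Agonism is scored from calcium flux in a force-coupled, inducible HEK293 cell line expressing D2, read kinetically for 180 s after compound addition against dopamine controls.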
# D3 arrestin ag – qHTS of D3 Dopamine Receptor Agonist: D3 Dopamine Receptor B-arrestin Agonist Confirmatory Assay | shares compounds with D2 ag-2 | 4% of 2,300 active | Potency, µM (top dose mostly 76.9 µM), for the others: at the top dose activation, most hits filed as activators | DiscoveRx D3 beta-arrestin cells, luminescence, 90 min;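 further: potency means the concentration at half of the fitted maximal effect; 100% = dopamine control response; nearly all actives have a fitted effect of over 70% in size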
# D2 ag-3 – qHTS of D3 Dopamine Receptor Agonist: D2 Dopamine Receptor B-arrestin Agonist Counterscreen; Potency, µM (top dose mostly 76.9 µM), without a hit: top-dose activation, most hits filed as activators; 5.9% of 2,300 active; shares compounds with D2 ag-2; DiscoveRx PathHunter D2 beta-arrestin, luminescence, 90 min; response scale: percent relative to full dopamine signal; further: potency means the concentration at half of the fitted maximal effect; % of control where 0% means no effect; nearly all actives have a fitted effect of over 70% in size
# Numbers without * were called inactive; ? = inconclusive; · = no result given; ! = not active in a repeat. Shown are actives, neighbours in structure and some others; about 2.4% of the full set was active somewhere. Unless noted, the call rests on the fitted dose curve; in most records, active means well fitted activation curve with a large enough effect; inconclusive means small, poorly fitted or top-dose-only effect; inactive means flat fitted curve, though single readings scatter.
SMILES,D2 ag-1,D2 antagonist,D2 PAM-1,D2 PAM-2,D2 ag-2,D3 arrestin ag,D2 ag-3
CC(=O)c1ccc(N2C(=O)N(Cc3cccc(C(F)(F)F)c3)c3ccccc3S2(=O)=O)cc1,·,·,·,-5.1,0.8,·,·
COc1ccc([C@@H](NC(=O)OC(C)(C)C)C(=O)OC(C)(C)C)cc1,-4.5,11.4,-7.7,5.7,0.4,·,·
Fc1ccc(CNc2cnccn2)cc1,-1.2,-16.5,-3.6,5.1,0.3,·,·
Cc1ccc2oc3c(c(=O)c2c1)C(c1ccccc1F)N(c1ccccn1)C3=O (configuration not stated),·,·,·,-8.1,0.0,·,·
COc1ccc(CN2CCN(C(=O)c3ccc(S(=O)(=O)N4CCCCCC4)cc3)CC2)cc1,-1.4,·,-4.1,·,·,6.0%,13.8%
CCC(C)Nc1ccc(NC(C)CC)cc1 (configuration not stated),7.4,-9.8,-1.5,-0.3,1.1,1.5%,13.6%
Cc1c(C)n(Cc2ccccc2)c2ccc(C(=O)N3CCN(c4ccccc4F)CC3)cc12,·,·,·,-3.4,0.2,·,·
Cc1ccc(Cl)cc1N(C)C(=O)c1sc2nc3n(c(=O)c2c1C)CCCC3,·,·,·,-7.2,0.7,·,·
Cc1ccc(NC(=O)CCNS(=O)(=O)c2ccc3c(c2)CCN3C(=O)C2CC2)c(Cl)c1,·,·,·,3.0,0.9,·,·
COc1ccc(Cl)cc1NC(=O)c1cc(S(=O)(=O)NC2CCCCCC2)ccc1F,·,·,·,10.8,·,·,·
COc1ccc(CNC(=O)c2cc3c(-c4ccccc4F)nn(C)c3s2)cc1,·,·,·,-10.6,1.5,·,·
CCOC(=O)N1CCC(N(CCCOC)C(=O)Nc2ccc(CC)cc2)CC1,-1.8,-8.3,-5.8,-13.5,17.2,-5.1%,-1.0%
COc1ccc(/C=c2\s/c(=C/C(=O)c3ccc(C)cc3)[nH]c2=O)cc1OC,-1.5,-14.9,-14.0,11.1,19.1,-10.3%,-4.5%
CCN(Cc1ccccc1)C(=O)Cn1c(=O)n(-c2ccc(C)c(C)c2)c(=O)c2c(C)c(C)sc21,·,·,·,-16.9,-0.3,·,·
CCNc1nc(C#N)nc2c1ncn2-c1cc(F)cc(F)c1,·,12.0,·,7.3,-0.4,-5.1%,-0.7%
COc1cc(CCC(C)NCc2ccccc2)ccc1O (configuration not stated),?,74.9*,-12.4,-34.7,79.3*,-3.9%,?
O=C(c1cc(-c2ccccc2)on1)N1CCN(c2ccccc2)CC1,5.0,4.3,-7.2,3.7,-0.4,·,·
CCOC(=O)c1cccc(NC(=O)CN2C(=O)CC(C)(C)Sc3ccccc32)c1,·,·,·,6.7,0.3,·,·
COC(=O)c1ccc(OC)c(Cn2c(=O)n(-c3cccc(Cl)c3)c(=O)c3c4c(sc32)CN(C(C)=O)CC4)c1,·,·,·,14.8,-0.6,·,·
CCCN(CCC)C(=O)c1c[nH]c2ccc(S(=O)(=O)N(C)c3ccc(Cl)cc3)cc2c1=O,·,·,·,0.8,1.1,·,·
O=C(CCN1CCN(c2ccccc2)CC1)Nc1ccccc1F,?,71.4*,-18.1,-16.2,70.8*,?,25.0%
COc1ccc(/C=C/C(=O)NCC(=O)N/N=C/c2cc(Br)ccc2OCc2ccccc2)cc1,0.9,-12.6,-10.6,-10.5,-0.4,·,·
O=C(COC(=O)C1CCN(S(=O)(=O)c2ccccc2)CC1)NCCc1ccccc1,-0.4,-24.0,1.1,0.4,0.5,-1.8%,0.2%
CCOC(=O)N1CCC(N2CCN(Cc3ccccc3)C(CCO)C2)CC1 (configuration not stated),?,76.2*,-2.2,-13.0,78.4*,-0.4%,?
CCCn1c(COc2ccccc2)nc2ccccc21,?,·,2.8,·,·,?,18.3%
SMILES,D2 ag-1,D2 antagonist,D2 PAM-1,D2 PAM-2,D2 ag-2,D3 arrestin ag,D2 ag-3
CCN(C(=O)COC(=O)c1ccc(O)cc1O)c1c(N)n(Cc2ccccc2)c(=O)[nH]c1=O,-3.1,-6.1,1.0,-1.3,-1.0,-3.0%,-4.5%
COc1ccc(N2CCN(S(=O)(=O)c3c(C)nc4scc(C)n4c3=O)CC2)cc1,-2.5,-3.2,-6.2,-1.7,-0.5,·,·
Clc1ccccc1CN1CCN(c2ncccn2)CC1,69.8*,75.8*,58.8*,-38.5,79.9*,-3.1%,20µM*
COc1cc2cc(CNc3ccc(C)cc3)c(=O)n(CC(=O)Nc3ccc(F)cc3F)c2cc1OC,·,·,·,-10.1,3.4,·,·
Cc1ccc(CN2CC34C=CC(O3)C(C(=O)NCc3ccc5c(c3)OCO5)C4C2=O)cc1 (configuration not stated),-1.9,·,-0.4,·,·,·,·
CC1(C)CC(=O)c2cc(-c3nc(-c4ccc(Br)cc4)cs3)c(=O)n(-c3ccccc3)c2C1,·,·,·,-2.7,-0.2,·,·
CCOc1cc(C)c(Cl)cc1S(=O)(=O)NCCOC,-1.1,32.3*,-4.0,-17.9,58.9*,-7.8%,-3.2%
COc1ccc(C=NNc2nc3ccccc3s2)cc1,0.8,·,-10.7,·,·,·,·
Cc1cc(OCc2cc(C(=O)N3CCC(Oc4cccnc4)CC3)no2)cc(C)c1Cl,3.9,-7.0,-10.0,-15.2,50.7*,19.4%,?
CC(=O)N1c2ccccc2CC1C(=O)N1CCN(c2ccccc2F)CC1 (configuration not stated),·,·,·,-0.3,-0.5,·,·
Nc1ccc(C(=O)c2cccs2)cc1[N+](=O)[O-],-1.6,19.4,-14.8,7.2,0.0,-3.8%,-5.4%
O=C(Cn1c(=O)cnc2ccccc21)NNC(=O)c1ccc(Cl)cc1,-2.2,·,-3.6,·,·,1.4%,-2.7%
O=C(NCCCn1ccnc1)C(=O)NCC(c1cccnc1)N1CCN(c2ccccc2)CC1 (configuration not stated),-3.6,3.0,-5.1,-13.2,42.9*,5.1%,12.3%
Cc1sc(NC(=O)c2ccco2)c(CN2CCN(c3ccccc3)CC2)c1C,0.2,17.3,-30.9,-17.9,40.8*,1.1%,5.1%
Cc1c(Cl)cccc1NC(=O)CN1C(=O)c2ccccc2Sc2ncccc21,·,·,·,-2.1,-0.3,·,·
